The values that follow come from PubChem BioAssay (EPA / NIEHS).

Assay [1] has as its target human Adrenergic, Alpha 2A Receptor (Adra2A), ADRA2A (gene 150) (UniProt P08913). Description: NVS_GPCR_hAdra2A: NovaScreen (NVS) G Protein-Coupled Receptor Assay for human Adrenergic, Alpha 2A Receptor (Adra2A) (AID 2283257). In a few lines:
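Radioligand filter-binding was run on HT29-derived membranes, cell-free, read by scintillation counting 1 h after dosing. Primary screening was in duplicate at 25 uM, with concentration series in follow-up. Loss of signal versus DMSO indicates displacement.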

For assay [2], the target named is human Leukotriene B4 Receptor 1 (LTB4-BLT1), LTB4R (gene 1241) (UniProt Q15722). Kind of assay: NVS_GPCR_hLTB4_BLT1: NovaScreen (NVS) G Protein-Coupled Receptor Assay for human Leukotriene B4 Receptor 1 (LTB4-BLT1) (AID 2283271). In a few lines:
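Radioligand displacement binding on receptor extracted from human neutrophils, cell-free, 1 h after dosing; filter-based scintillation counting. Primary screen in duplicate at 25 uM, actives retested in concentration-response up to 50 uM; loss of signal versus DMSO.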

Assay [3] concerns the target Muscarinic acetylcholine receptor M3 (Homo sapiens) (UniProt P20309). Description: NVS_GPCR_hM3: NovaScreen (NVS) G Protein-Coupled Receptor Assay for human Muscarinic, M3 Receptor (AID 2283272). In short, it runs like this:
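Radioligand displacement binding on human M3 receptor in CHO-derived membranes, 1 h incubation, filter-based scintillation counting. Primary screen in duplicate at 25 uM; actives followed up in concentration series; loss of signal versus DMSO.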

Assay [4] concerns the target Muscarinic acetylcholine receptor M2 (Homo sapiens) (UniProt P08172). Description: NVS_GPCR_hM2: NovaScreen (NVS) G Protein-Coupled Receptor Assay for human Muscarinic, M2 Receptor (AID 2283273). In short, it runs like this:
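Radioligand displacement on human M2 receptor membranes from CHO cells, 1 h incubation, filtration with scintillation counting. Primary screen in duplicate at 25 uM; actives retested in concentration series; loss of signal fitted versus DMSO.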

The target of assay [5] is human Muscarinic, M4 Receptor, CHRM4 (gene 1132) (UniProt P08173). Kind of assay: NVS_GPCR_hM4: NovaScreen (NVS) G Protein-Coupled Receptor Assay for human Muscarinic, M4 Receptor (AID 2283274). In a few lines: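 Cell-free radioligand displacement using CHO-derived human M4 receptor protein, 1 h after dosing; bound radioactivity by filtration and scintillation counting. Primary screen single 25 uM duplicate, actives followed in concentration series.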
Sequence of human Muscarinic, M4 Receptor, CHRM4 (gene 1132) (P08173 whole entry, looked up): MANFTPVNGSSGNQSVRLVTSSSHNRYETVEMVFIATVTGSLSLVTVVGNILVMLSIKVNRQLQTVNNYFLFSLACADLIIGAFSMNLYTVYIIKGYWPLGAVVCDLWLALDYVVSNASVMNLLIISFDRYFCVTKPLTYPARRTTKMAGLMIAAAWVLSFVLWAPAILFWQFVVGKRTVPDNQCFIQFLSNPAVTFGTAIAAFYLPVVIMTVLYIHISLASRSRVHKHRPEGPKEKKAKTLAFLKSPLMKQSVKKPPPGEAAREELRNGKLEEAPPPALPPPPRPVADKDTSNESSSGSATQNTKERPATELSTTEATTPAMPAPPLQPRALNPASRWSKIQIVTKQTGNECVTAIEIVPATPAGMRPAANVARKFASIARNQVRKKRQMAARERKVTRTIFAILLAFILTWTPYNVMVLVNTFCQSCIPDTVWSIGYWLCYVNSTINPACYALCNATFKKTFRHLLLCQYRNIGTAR

In assay [6] the target is human Dopamine Receptor D2 (DRD2), DRD2 (gene 1813) (UniProt P14416). Kind of assay: NVS_GPCR_hDRD2s: NovaScreen (NVS) G Protein-Coupled Receptor Assay for human Dopamine Receptor D2 (DRD2) (AID 2283266). In a few lines: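 Radioligand displacement used human DRD2 membranes extracted from CHO cells and was read by filter-based scintillation counting after 1.5 hours. Primary screening was in duplicate at 25 uM. Loss of signal versus DMSO was fitted, with concentration series in follow-up.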
Sequence of human Dopamine Receptor D2 (DRD2), DRD2 (gene 1813) (P14416 whole entry, looked up): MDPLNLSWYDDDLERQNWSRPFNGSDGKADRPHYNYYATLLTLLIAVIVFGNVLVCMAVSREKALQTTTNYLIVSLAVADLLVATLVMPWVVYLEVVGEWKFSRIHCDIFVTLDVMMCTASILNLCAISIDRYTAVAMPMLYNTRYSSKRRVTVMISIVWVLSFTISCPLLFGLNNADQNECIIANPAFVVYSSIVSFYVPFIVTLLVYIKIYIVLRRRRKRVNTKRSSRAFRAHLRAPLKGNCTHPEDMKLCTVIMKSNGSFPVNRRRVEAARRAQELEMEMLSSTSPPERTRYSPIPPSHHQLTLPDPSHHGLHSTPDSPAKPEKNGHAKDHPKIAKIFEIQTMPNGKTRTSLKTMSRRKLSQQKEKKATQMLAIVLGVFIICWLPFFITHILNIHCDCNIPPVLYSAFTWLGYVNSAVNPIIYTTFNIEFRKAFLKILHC

Assay [7] concerns the target D(1A) dopamine receptor (Homo sapiens) (UniProt P21728). Kind of assay: NVS_GPCR_hDRD1: NovaScreen (NVS) G Protein-Coupled Receptor Assay for human Dopamine Receptor D1 (DRD1) (AID 2283269). In a few lines: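 Extracted HEK293 DRD1 is incubated 1 h with compound and a tritiated or iodinated radioligand, then filtered and counted. Screening runs 25 uM in duplicate with on-plate positive and negative controls.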

Assay [8] addresses human Adrenergic, Alpha 2c Receptor (Adra2C), ADRA2C (gene 152) (UniProt P18825). Kind of assay: NVS_GPCR_hAdra2C: NovaScreen (NVS) G Protein-Coupled Receptor Assay for human Adrenergic, Alpha 2c Receptor (Adra2C) (AID 2283259). In a few lines: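 Radioligand binding on Sf9-expressed receptor membranes, 1 h after chemical dosing, filter-based scintillation read-out. Loss of binding fitted positively versus DMSO; primary duplicate screen at 25 uM, actives retested in concentration series.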

In assay [9] the target is Beta-2 adrenergic receptor (Homo sapiens) (UniProt P07550). Description: NVS_GPCR_hAdrb2: NovaScreen (NVS) G Protein-Coupled Receptor Assay for human Adrenergic, Beta 2 Receptor (Adrb2) (AID 2283261). In short, it runs like this:
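Filter-based radioligand binding using receptor prepared from CHO cells, 1 h incubation, scintillation counting. Primary screen in duplicate at 25 uM, actives retested in concentration series; loss of binding relative to DMSO.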

Assay [10] has as its target Type-1 angiotensin II receptor (Homo sapiens) (UniProt P30556). Description: NVS_GPCR_hAT1: NovaScreen (NVS) G Protein-Coupled Receptor Assay for human Angiotensin II receptor type 1 (AT1) (AID 2283263). In a few lines: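 Membranes from KAN-TS cells; radioligand competitive displacement, 3 h, filtration and scintillation counting. Single-point duplicate screen at 25 uM, then concentration-response up to 50 uM for hits; loss of signal fitted versus DMSO.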

The target in assay [11] is human Dopamine Receptor D4.4 (DRD4.4), DRD4 (gene 1815) (UniProt P21917). Kind of assay: NVS_GPCR_hDRD4.4: NovaScreen (NVS) G Protein-Coupled Receptor Assay for human Dopamine Receptor D4.4 (DRD4.4) (AID 2283264). In a few lines: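 Radioligand displacement on human DRD4.4 from CHO-derived membranes, 1 hour incubation, bound counts read by filtration and scintillation. Primary screen in duplicate at 25 uM; actives followed up in concentration series.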

For assay [12], the target named is human Histamine 1 Receptor (H1), HRH1 (gene 3269) (UniProt P35367). Kind of assay: NVS_GPCR_hH1: NovaScreen (NVS) G Protein-Coupled Receptor Assay for human Histamine 1 Receptor (H1) (AID 2283268). In short, it runs like this: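 Cell-free radioligand displacement at human H1 receptor, 1 h, filter scintillation counting; primary screen 25 uM in duplicate, hits in concentration series; loss of binding fitted vs DMSO.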
Sequence of human Histamine 1 Receptor (H1), HRH1 (gene 3269) (P35367 whole entry, looked up): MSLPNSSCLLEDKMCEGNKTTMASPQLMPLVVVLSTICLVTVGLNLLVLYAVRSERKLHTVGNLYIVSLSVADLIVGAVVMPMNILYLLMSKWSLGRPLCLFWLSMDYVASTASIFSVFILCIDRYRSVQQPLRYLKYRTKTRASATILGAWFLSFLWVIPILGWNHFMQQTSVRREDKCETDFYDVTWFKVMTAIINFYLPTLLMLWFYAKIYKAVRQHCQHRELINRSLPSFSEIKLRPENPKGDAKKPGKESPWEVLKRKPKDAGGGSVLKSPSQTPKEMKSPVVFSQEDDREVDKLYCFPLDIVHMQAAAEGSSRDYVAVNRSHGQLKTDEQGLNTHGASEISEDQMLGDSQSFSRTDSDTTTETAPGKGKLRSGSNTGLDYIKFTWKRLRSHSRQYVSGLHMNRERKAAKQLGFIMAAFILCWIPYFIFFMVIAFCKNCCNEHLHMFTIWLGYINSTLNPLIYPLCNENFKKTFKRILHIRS

Assay [13] deals with Muscarinic acetylcholine receptor M5 (Homo sapiens) (UniProt P08912). Description: NVS_GPCR_hM5: NovaScreen (NVS) G Protein-Coupled Receptor Assay for human Muscarinic, M5 Receptor (AID 2283275). In short, it runs like this: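 Radioligand displacement on CHO-derived membrane preparations, 1 h, filter-based scintillation counting. Single-concentration duplicate screen at 25 uM; hits (e.g. 30% inhibition) retested in singleton concentration-response up to 50 uM. Loss of binding fitted versus DMSO.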
Sequence of Muscarinic acetylcholine receptor M5 (Homo sapiens) (P08912 whole entry, looked up): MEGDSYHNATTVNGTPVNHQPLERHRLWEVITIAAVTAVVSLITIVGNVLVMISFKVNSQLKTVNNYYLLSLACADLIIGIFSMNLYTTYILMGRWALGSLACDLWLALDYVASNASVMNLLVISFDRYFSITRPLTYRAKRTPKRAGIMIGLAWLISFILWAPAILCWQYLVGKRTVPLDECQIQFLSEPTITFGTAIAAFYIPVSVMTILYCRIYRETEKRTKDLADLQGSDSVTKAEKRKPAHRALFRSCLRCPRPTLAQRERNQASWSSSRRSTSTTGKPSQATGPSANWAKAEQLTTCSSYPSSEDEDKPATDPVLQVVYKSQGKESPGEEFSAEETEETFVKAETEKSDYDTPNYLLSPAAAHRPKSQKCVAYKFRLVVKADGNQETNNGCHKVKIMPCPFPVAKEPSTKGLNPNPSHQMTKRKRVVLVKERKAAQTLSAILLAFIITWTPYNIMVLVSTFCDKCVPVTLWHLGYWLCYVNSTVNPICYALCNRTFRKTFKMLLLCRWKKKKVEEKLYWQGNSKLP

For assay [14], the target named is human Endothelin Receptor Type B (ETB), EDNRB (gene 1910) (UniProt P24530). Kind of assay: NVS_GPCR_hETB: NovaScreen (NVS) G Protein-Coupled Receptor Assay for human Endothelin Receptor Type B (ETB) (AID 2283267). In a few lines:
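Human astrocytoma cell membranes; radioligand competitive binding read by filter scintillation counting 4 hours after dosing. Single-concentration duplicate screen at 25 uM, then singleton concentration-response up to 50 uM; loss of signal versus DMSO.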

The target of assay [15] is human Endothelin Receptor Type A (ETA), EDNRA (gene 1909) (UniProt P25101). Kind of assay: NVS_GPCR_hETA: NovaScreen (NVS) G Protein-Coupled Receptor Assay for human Endothelin Receptor Type A (ETA) (AID 2283265). In short, it runs like this:
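Cell-free radioligand displacement using SH-SY5Y-derived protein, 3 h incubation, filter-based scintillation counting. Primary screen in duplicate at 25 uM; actives then run in concentration-response up to 50 uM; loss of binding fitted versus DMSO.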

In assay [16] the target is human Adrenergic, Beta 3 Receptor (Adrb3), ADRB3 (gene 155) (UniProt P13945). Kind of assay: NVS_GPCR_hAdrb3: NovaScreen (NVS) G Protein-Coupled Receptor Assay for human Adrenergic, Beta 3 Receptor (Adrb3) (AID 2283262). In a few lines: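 Membranes from SK-N-MC cells pretreated with isoproterenol and 8-bromo-cAMP were used in a radioligand competitive displacement binding assay. Binding was read by filter-based scintillation counting 1 hour after dosing. Primary screening was in duplicate at 25 uM, with concentration series in follow-up.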

In assay [17] the target is human Neuropeptide Receptor Y1 (NPY1), NPY1R (gene 4886) (UniProt P25929). Description: NVS_GPCR_hNPY1: NovaScreen (NVS) G Protein-Coupled Receptor Assay for human Neuropeptide Receptor Y1 (NPY1) (AID 2283276). In short, it runs like this: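 Cell-free radioligand binding using receptor extracted from SK-N-MC cells, 1 h incubation, filter-based scintillation counting. Primary screen single concentration 25 uM in duplicate; actives followed in concentration series. Loss of bound signal scored versus DMSO.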

In assay [18] the target is human Adrenergic, Beta 1 Receptor (Adrb1), ADRB1 (gene 153) (UniProt P08588). Kind of assay: NVS_GPCR_hAdrb1: NovaScreen (NVS) G Protein-Coupled Receptor Assay for human Adrenergic, Beta 1 Receptor (Adrb1) (AID 2283258). In a few lines: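 Cell-free radioligand displacement on receptor from human neuroepithelioma cells; 2 h after dosing, filter-based scintillation counting. Primary screen in duplicate at 25 uM, actives retested in concentration series; loss of signal vs DMSO baseline.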

The target of assay [19] is Muscarinic acetylcholine receptor M1 (Homo sapiens) (UniProt P11229). Description: NVS_GPCR_hM1: NovaScreen (NVS) G Protein-Coupled Receptor Assay for human Muscarinic, M1 Receptor (AID 2283270). In a few lines:
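Cell-free radioligand displacement using membrane protein extracted from CHO cells, read by filter-based scintillation counting 1 h after dosing. Loss of bound signal fitted versus DMSO; primary screen single concentration 25 uM in duplicate, actives followed by concentration series.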

Results filed as inconclusive are left out. Calls of active or inactive are those of the source. How the source made its calls: active means hit-call score of the fitted dose curve at least 0.9, where 1 is the maximum; inconclusive means response in the unintended direction; inactive means score below 0.9.

What is called AC50 is the concentration giving half of the maximal activity seen.

Sequence of human Adrenergic, Alpha 2A Receptor (Adra2A), ADRA2A (gene 150) (P08913 whole entry, looked up): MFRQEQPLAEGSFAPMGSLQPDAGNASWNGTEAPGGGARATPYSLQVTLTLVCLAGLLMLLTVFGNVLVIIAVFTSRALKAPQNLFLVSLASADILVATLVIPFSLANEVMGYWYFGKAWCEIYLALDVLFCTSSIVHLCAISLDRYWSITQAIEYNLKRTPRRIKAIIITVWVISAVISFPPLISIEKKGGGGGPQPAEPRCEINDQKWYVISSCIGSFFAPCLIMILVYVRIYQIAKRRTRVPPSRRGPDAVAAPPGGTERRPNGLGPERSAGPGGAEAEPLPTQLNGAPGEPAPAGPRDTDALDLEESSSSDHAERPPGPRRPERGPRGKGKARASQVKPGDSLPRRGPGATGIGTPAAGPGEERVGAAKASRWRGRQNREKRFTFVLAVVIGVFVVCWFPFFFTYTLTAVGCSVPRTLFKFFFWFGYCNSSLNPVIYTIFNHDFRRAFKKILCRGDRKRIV
Sequence of D(1A) dopamine receptor (Homo sapiens) (P21728 whole entry, looked up): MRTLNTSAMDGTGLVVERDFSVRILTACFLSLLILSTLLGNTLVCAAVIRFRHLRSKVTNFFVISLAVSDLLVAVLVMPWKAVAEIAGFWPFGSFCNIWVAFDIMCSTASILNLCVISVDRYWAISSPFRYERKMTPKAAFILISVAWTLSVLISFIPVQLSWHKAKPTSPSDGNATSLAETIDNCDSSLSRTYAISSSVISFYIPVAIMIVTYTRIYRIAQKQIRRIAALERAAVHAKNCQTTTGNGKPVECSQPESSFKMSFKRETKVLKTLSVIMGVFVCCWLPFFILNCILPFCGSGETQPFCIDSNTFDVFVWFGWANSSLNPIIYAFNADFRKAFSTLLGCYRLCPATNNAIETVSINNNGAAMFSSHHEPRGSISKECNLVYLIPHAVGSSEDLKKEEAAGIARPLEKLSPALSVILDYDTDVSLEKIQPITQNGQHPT
Sequence of Muscarinic acetylcholine receptor M3 (Homo sapiens) (P20309 whole entry, looked up): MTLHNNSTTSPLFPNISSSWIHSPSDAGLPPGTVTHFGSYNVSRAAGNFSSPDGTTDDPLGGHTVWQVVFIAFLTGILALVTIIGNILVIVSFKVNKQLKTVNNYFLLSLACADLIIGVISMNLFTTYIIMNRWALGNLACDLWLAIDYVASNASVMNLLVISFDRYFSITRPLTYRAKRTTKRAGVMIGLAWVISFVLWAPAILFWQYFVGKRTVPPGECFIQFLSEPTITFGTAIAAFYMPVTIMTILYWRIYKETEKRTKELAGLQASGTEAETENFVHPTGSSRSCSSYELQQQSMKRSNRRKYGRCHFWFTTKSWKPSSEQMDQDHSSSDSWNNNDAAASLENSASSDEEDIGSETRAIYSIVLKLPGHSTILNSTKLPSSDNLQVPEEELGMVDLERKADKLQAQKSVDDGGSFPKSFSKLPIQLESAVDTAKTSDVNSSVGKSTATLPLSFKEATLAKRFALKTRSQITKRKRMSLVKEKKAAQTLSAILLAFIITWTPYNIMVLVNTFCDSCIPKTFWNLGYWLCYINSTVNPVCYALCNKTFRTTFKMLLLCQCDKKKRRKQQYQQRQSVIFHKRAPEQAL
Sequence of human Leukotriene B4 Receptor 1 (LTB4-BLT1), LTB4R (gene 1241) (Q15722 whole entry, looked up): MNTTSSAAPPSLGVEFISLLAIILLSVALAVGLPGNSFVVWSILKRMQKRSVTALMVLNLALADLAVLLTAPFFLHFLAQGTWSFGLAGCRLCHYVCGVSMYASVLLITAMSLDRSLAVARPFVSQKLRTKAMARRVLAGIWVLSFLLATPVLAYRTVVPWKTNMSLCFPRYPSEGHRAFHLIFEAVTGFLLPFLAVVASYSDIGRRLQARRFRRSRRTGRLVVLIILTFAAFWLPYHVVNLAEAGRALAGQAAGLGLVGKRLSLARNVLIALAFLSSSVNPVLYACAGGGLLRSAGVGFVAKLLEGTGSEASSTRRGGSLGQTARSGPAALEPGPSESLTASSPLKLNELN
Sequence of Beta-2 adrenergic receptor (Homo sapiens) (P07550 whole entry, looked up): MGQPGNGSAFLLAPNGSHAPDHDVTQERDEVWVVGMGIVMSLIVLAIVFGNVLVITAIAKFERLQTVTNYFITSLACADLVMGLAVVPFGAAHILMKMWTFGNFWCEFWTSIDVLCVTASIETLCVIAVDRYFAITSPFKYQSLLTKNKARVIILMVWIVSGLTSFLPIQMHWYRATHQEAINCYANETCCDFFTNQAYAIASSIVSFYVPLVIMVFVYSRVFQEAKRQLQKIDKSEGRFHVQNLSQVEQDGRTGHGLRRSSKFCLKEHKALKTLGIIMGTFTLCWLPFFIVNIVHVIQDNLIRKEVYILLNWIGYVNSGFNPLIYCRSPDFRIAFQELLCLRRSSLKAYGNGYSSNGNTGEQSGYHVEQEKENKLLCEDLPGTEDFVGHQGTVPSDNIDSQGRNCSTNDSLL
Sequence of Muscarinic acetylcholine receptor M2 (Homo sapiens) (P08172 whole entry, looked up): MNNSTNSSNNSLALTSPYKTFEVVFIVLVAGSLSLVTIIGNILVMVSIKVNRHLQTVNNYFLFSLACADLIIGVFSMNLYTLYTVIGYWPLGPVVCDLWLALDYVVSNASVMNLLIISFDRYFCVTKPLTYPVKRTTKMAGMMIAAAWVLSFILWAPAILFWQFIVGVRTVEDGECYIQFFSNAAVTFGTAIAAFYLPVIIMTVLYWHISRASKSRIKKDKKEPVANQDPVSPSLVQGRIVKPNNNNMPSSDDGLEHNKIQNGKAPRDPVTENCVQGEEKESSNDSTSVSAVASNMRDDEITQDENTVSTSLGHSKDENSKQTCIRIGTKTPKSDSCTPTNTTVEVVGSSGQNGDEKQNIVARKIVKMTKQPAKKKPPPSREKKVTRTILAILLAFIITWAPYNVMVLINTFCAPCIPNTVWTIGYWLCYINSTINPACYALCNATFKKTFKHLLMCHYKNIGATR

Consider `CCN(C(=O)c1cc(C)cc(OC[C@H](C)Nc2ccncc2)c1)C(C)C`, for which the half-maximal activity concentration (AC50) in [1] is 7.91 µM (active); in assay [2] it was 5.9 µM (active); in assay [3], 16.9 µM (active); in assay [4] it was 10600 nM (active); in [5], 11.3 µM (active).
For `CCC(C)(C)C(=O)O[C@H]1C[C@@H](C)C=C2C=C[C@H](C)[C@H](CC[C@@H]3C[C@@H](O)CC(=O)O3)[C@H]21`, the molecule was called inactive in assay [6] and in [7].
As to `CCc1cc(SCc2sc(-c3ccc(C(F)(F)F)cc3)nc2CN2CCN(c3ccc(OC)cc3)CC2)ccc1OCC(=O)O`, the concentration at half-maximal activity (AC50) in assay [8] was 2.63 µM (active); in assay [10], 9.64 µM (active); in assay [11], 6.77 µM (active); in assay [6], 4.08 µM (active); in assay [12], 25 µM (active); in assay [7] it was 11.5 µM (active). Besides, the figures for the AC50 in [2], in [5] and in [13] were 37.3 µM (active), 35.7 µM (active) and 9.13 µM (active), respectively. For the same molecule, the molecule was called inactive in [9].
On to `O=C(CCCCCCCCc1cccnc1)N1CCC(C=C(c2ccccc2)c2ccccc2)CC1`, for which the call in [14] and in assay [3] was inactive.
For `CC[C@H](C)C(=O)O[C@H]1C[C@@H](C)C=C2C=C[C@H](C)[C@H](CC[C@@H]3C[C@@H](O)CC(=O)O3)[C@H]21`, the molecule was called inactive in [15].
On to `CC/C(=C\C(=N/O)C(N)=O)C(C)[N+](=O)[O-]` (stereo not given), for which the molecule was classed as inactive in [16].
With `CN(C)c1ccc(N=NS(=O)(=O)O)cc1`, the molecule was classed as inactive in assay [13] and in assay [17].
`COc1cccc(-c2ccc(/C=C\CN3CCCCCC3)cc2Cl)c1`: the AC50 in assay [1] was 8.54 µM (active); in assay [18], 22.6 µM (active); in [8], 0.401 µM (active); in [9] it was 26.4 µM (active); in assay [11], 10.2 µM (active); in assay [6], 8.5 µM (active). Moreover, the half-maximal activity concentration (AC50) in assay [12] was 11.1 µM (active); in [7], 12.6 µM (active); in [19], 5.57 µM (active); in assay [2], 14.5 µM (active); in assay [3], 2.41 µM (active); in [4], 427 nM (active). In addition, the values for the AC50 in assay [5] and in assay [13] were 1.22 µM (active) and 6.57 µM (active), respectively. Moreover, in assay [16], the call was inactive.
In the case of `CCCCC(CC)COC(=O)CCCCCCCCC(=O)OCC(CC)CCCC` (stereo not given), the outcome in [14] was inactive.
As to `Cn1c(=O)cc(Oc2ccc(F)cc2F)c2cnc(NCC(C)(C)O)nc21`, in assay [12], the AC50 was 6.95 µM (active).
As to `CCOc1cccc(-n2cc(C(=O)N3CCN(c4cc(C(=O)O)c5ccccc5c4)CC3)nc2-c2ccc(C)cc2)c1`, the half-maximal activity concentration (AC50) in assay [8] was 12.3 µM (active); in assay [9], 6.36 µM (active); in assay [12], 23.8 µM (active); in assay [7], 17.1 µM (active); in assay [5], 26.1 µM (active).
Consider `CCCCCCc1ccc(O)cc1O`, for which the AC50 in assay [18] was 25 µM (active); in assay [8] it was 6.31 µM (active).
Regarding `CC[C@H]1CC[C@H](NCc2cc3c(cc2OC)[C@H]2C[C@H]2C(=O)N3C)[C@H](c2ccccc2)N1`, the AC50 in assay [1] was 4.96 µM (active); in [19] it was 1.47 µM (active); in [3], 12.3 µM (active); in assay [4] it was 835 nM (active); in assay [5], 2.31 µM (active); in assay [13], 7.73 µM (active).
Turning to `O=C(O)CC(O)C(=O)O` (stereo not given), the outcome in assay [1] and in assay [4] was inactive.
